In PubChem BioAssay (NCI):
This is part of a sample that, as a whole, favours compounds with a hit. Of some 83,000 tested, about 20% had one in any assay.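 Method: cells in 96-well plates; compound added at one concentration; 48 h incubation; percent growth measured; values under 10 scored active.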 Calls of active or inactive are those of the source.

Experiments:
Test in all cases: NCI-60 one-dose screen, 48 h (100 = growth as untreated, 0 = no growth, -100 = all killed)
Conditions in all cases: 10 µM unless noted
[1] = test system: NCI-H23 lung
[2] = test system: NCI-H226 lung
[3] = test system: NCI-H322M lung
[4] = test system: HOP-62 NSCLC
[5] = test system: NCI-H460 lung
[6] = test system: HOP-92 NSCLC
[7] = test system: NCI-H522 lung
[8] = test system: A549/ATCC NSCLC
[9] = test system: 786-0 renal
[10] = test system: COLO 205 colon

Measured: growth

COc1ccc(-c2nc(N/N=C/c3cccc(Br)c3)nc(N3CCOCC3)c2C#N)cc1
inactive: [1] 103% | [2] 75.8% | [3] 88.5% | [4] 79.1% | [5] 31.8% | [6] 82% | [7] 70.6% | [8] 62.2% | [9] 35.6% | [10] 40.8%

C[C@H]1[C@H](C)CC[C@]2(CO)CC[C@]3(C)C(=CC[C@@H]4[C@@]5(C)Cc6c([nH]c7ccccc67)C(C)(C)[C@@H]5CC[C@]43C)[C@H]12
active: [7] -12.7%
inactive: [1] 74.6% | [2] 76.9% | [3] 72.3% | [4] 89% | [5] 66.8% | [6] 101% | [8] 81% | [9] 76.1% | [10] 95.1%

O=C(Nc1cccc(Cl)c1)c1cc(Cl)ccc1O
active: [1] 0.837% | [2] -2.52% | [3] 4.17% | [4] 5.65% | [5] 2.08% | [6] -32% | [7] -2.31% | [9] 5.54%
inactive: [8] 14.7% | [10] 78.6%

CC(C)(C)CC(C)(C)Nc1c(-c2ccc3c(c2)OCO3)nc2cnccn12
inactive: [1] 97.7% | [2] 90.1% | [3] 101% | [4] 97.9% | [5] 97.2% | [6] 70.3% | [7] 74.1% | [8] 82.7% | [9] 67.7% | [10] 102%

CC1(C)CC[C@]2(C(=O)NCC#CCN3CCOCC3)CC[C@]3(C)C(=CC[C@@H]4[C@@]5(C)Cc6c([nH]c7ccccc67)C(C)(C)[C@@H]5CC[C@]43C)[C@@H]2C1
inactive: [1] 95.9% | [2] 95.1% | [3] 96.1% | [4] 98.1% | [5] 90.1% | [6] 79.8% | [7] 85.2% | [8] 72% | [9] 92.7% | [10] 30.5%

CCOC(=O)c1ccc(Nc2ccnc(SCC(=O)c3ccc(C#N)cc3)n2)cc1
inactive: [1] 79.9% | [2] 61.4% | [3] 90.5% | [4] 63.4% | [5] 90.5% | [6] 105% | [7] 27% | [8] 60.6% | [9] 78.4% | [10] 70.8%

CC(C)(O)C1CCCN1C(=O)c1ccccc1I (stereo not given)
inactive: [1] 94.6% | [2] 89.4% | [3] 101% | [4] 95.4% | [5] 85.8% | [6] 58.6% | [7] 83.9% | [8] 92.1% | [9] 87.7% | [10] 105%

CN(C)CCCn1c2c(c3ccc(-c4ccn[nH]4)cc3c1=O)C(=O)c1ccccc1-2
active: [2] 6.87% | [4] 5.59% | [5] 1.55% | [8] 0.619% | [9] 2.46%
inactive: [1] 21.6% | [3] 81.9% | [6] 34.1% | [7] 25.9% | [10] 43%

O=C(N/N=C/c1ccc(O)c(O)c1)c1sc2ccccc2c1Cl
inactive: [1] 97% | [2] 68.8% | [3] 98.5% | [4] 81.7% | [5] 46% | [6] 49.7% | [7] 95% | [8] 96.3% | [9] 65.2% | [10] 53.5%

O=S(=O)(c1cccc(NC2=Nc3cccc4cccc2c34)c1)N1CCCC1
inactive: [1] 60.8% | [2] 62.3% | [3] 80.1% | [4] 91.5% | [5] 50.7% | [7] 75.3% | [8] 66.3% | [9] 82.9% | [10] 95.6%
active: [6] -3.41%
